# Hit rate of the full screen: of about 39,000 compounds, about 3,300 (8.5%) were called active. What follows is part of a selection rich in actives, with near analogues and random picks from the rest.
# Test system: HepG2
# Test: cytotoxicity call (relative viability < 0.9)
# Conditions: 10 µM
row,SMILES,cytotoxicity call
1,C[C@@H]1CN([C@H](C)CO)C(=O)CCCn2nncc2CO[C@@H]1CN(C)C(=O)Nc1ccc2c(c1)OCCO2,inactive
2,O=C(O)c1ccc(OC[C@@H](O)CO[C@H](COc2ccc(C(=O)O)cc2)Cn2c3ccccc3c3ccccc32)cc1,inactive
3,COc1ccc(C#Cc2ccc3c(c2)[C@]2(C(=O)N3)[C@H](C(=O)N3CCN(c4ncccn4)CC3)[C@H]3C(=O)O[C@H](c4ccccc4)[C@H](c4ccccc4)N3[C@@H]2c2ccc(OCCO)cc2)cc1,inactive
4,CN1CCN(S(=O)(=O)c2ccc(CN)cc2)CC1,inactive
5,COc1ccc(-c2coc3c(OC)c(OC)cc(O)c3c2=O)cc1,inactive
6,COc1ccc(CN(C)C[C@@H]2OCCCC[C@@H](C)Oc3ccc(NC(=O)Nc4ccc5c(c4)OCO5)cc3C(=O)N([C@H](C)CO)C[C@H]2C)cc1,inactive
7,COc1ccc(S(=O)(=O)Nc2cccc3c2O[C@@H](CN(C)Cc2ccc(Cl)c(Cl)c2)[C@H](C)CN([C@@H](C)CO)C3=O)cc1,inactive
8,COc1ccc(S(=O)(=O)Nc2ccc3c(c2)C(=O)N([C@H](C)CO)C[C@@H](C)[C@H](CN(C)C(=O)Nc2ccc(F)cc2)OCCCC[C@@H](C)O3)cc1,inactive
9,C[C@H](CO)N1C[C@H](C)[C@H](CN(C)S(=O)(=O)c2ccc(F)cc2)Oc2ccc(NS(=O)(=O)c3ccc(F)cc3)cc2CC1=O,inactive
10,Cc1ccc(S(=O)(=O)N(C)C[C@H]2OCCCC[C@H](C)Oc3ccc(NC(=O)Cc4ccccc4)cc3C(=O)N([C@@H](C)CO)C[C@@H]2C)cc1,active
11,C[C@H](CO)N1C[C@H](C)[C@@H](CN(C)Cc2ccc(C(=O)Nc3ccccc3N)cc2)Oc2ccc(NC(=O)Cc3ccccc3)cc2C1=O,inactive
12,COc1ccc(CN(C)C[C@@H]2Oc3c(NS(=O)(=O)c4cn(C)cn4)cccc3C(=O)N([C@@H](C)CO)C[C@H]2C)cc1,inactive
13,C[C@@H]1CN([C@H](C)CO)C(=O)c2cccc(NC(=O)c3nc4ccccc4s3)c2O[C@@H]1CN(C)C(=O)Nc1cccc2ccccc12,inactive
14,COC(=O)Cc1c(C)[nH]c2ncnn2c1=O,inactive
15,C[C@H]1CN([C@@H](C)CO)C(=O)c2cccc(NC(=O)NC3CCCCC3)c2O[C@H]1CN(C)C(=O)Nc1cccc2ccccc12,inactive
16,CC(CCC(=O)O)C1CCC2C3CCC4CCCCC4(C)C3CCC12C (centres undefined),inactive
17,C[C@@H]1CN([C@H](C)CO)C(=O)c2cc(NS(=O)(=O)c3cccs3)ccc2O[C@@H](C)CCCCO[C@@H]1CN(C)Cc1ccc(C(=O)O)cc1,inactive
18,COc1ccc([Si](C)(C)[C@@H]2[C@@H](CCO)O[C@]3(C(=O)N(Cc4ccc(N5CCCCC5=O)cc4)c4ccccc43)[C@H]2C)cc1,inactive
19,COc1ccc(S(=O)(=O)Nc2ccc3c(c2)C(=O)N([C@H](C)CO)C[C@@H](C)[C@H](CN(C)C(=O)NC2CCCCC2)OCCCC[C@@H](C)O3)cc1,inactive
20,C[C@H](CO)N1C[C@H](C)[C@@H](CN(C)Cc2ccc(-c3ccccc3)cc2)OCc2ccccc2-c2c(n(C)c3ccccc23)C1=O,inactive
21,CC(=O)OC[C@H]1O[C@@H](NC(N)=O)[C@H](OC(C)=O)[C@@H](OC(C)=O)[C@@H]1OC(C)=O,inactive

row,SMILES,cytotoxicity call
1,O=c1cccn[nH]1,inactive
2,C[C@@H]1CCCCO[C@@H](CN(C)Cc2ccc(C(F)(F)F)cc2)[C@H](C)CN([C@H](C)CO)C(=O)c2cc(NC(=O)c3ccccc3)ccc2O1,inactive
3,C[C@H](CO)N1C[C@H](C)[C@@H](CN(C)Cc2ccc(C(F)(F)F)cc2)OCCCC[C@H](C)Oc2ccc(NC(=O)CCC(F)(F)F)cc2C1=O,inactive
4,C[C@@H]1CN([C@@H](C)CO)S(=O)(=O)c2ccc(-c3ccc(F)cc3)cc2O[C@H]1CN(C)C(=O)C1CCOCC1,inactive
5,Cc1ccc(S(=O)(=O)N(C)C[C@H]2Oc3ncc(C#CCC(C)C)cc3C(=O)N([C@H](C)CO)C[C@@H]2C)cc1,inactive
6,C=C/C=C/C[C@@H](C)[C@@H](O)[C@H]1C(=O)N[C@@H](CC)C(=O)N(C)CC(=O)N(C)[C@@H](CC(C)C)C(=O)N[C@@H](C(C)C)C(=O)N(C)[C@@H](CC(C)C)C(=O)N[C@@H](C)C(=O)N[C@H](C)C(=O)N(C)[C@@H](CC(C)C)C(=O)N(C)[C@@H](CC(C)C)C(=O)N(C)[C@@H](C(C)C)C(=O)N1C,inactive
7,C[C@H](CO)N1C[C@H](C)[C@@H](CN(C)C(=O)Nc2cccc(C(F)(F)F)c2)OCc2ccccc2-c2c(n(C)c3ccccc23)C1=O,inactive
8,Cc1ccc(S(=O)(=O)Nc2ccc3c(c2)CC(=O)N([C@H](C)CO)C[C@@H](C)[C@H](CN(C)Cc2ccc(-c4ccccc4)cc2)O3)cc1,active
9,C[C@@H]1CN([C@H](C)CO)C(=O)c2cc(NC(=O)c3ccccc3)ccc2O[C@@H](C)CCCCO[C@H]1CN(C)S(=O)(=O)c1ccc(F)cc1,active
10,Cc1ccc(S(=O)(=O)Nc2ccc3c(c2)CC(=O)N([C@@H](C)CO)C[C@@H](C)[C@H](CN(C)S(=O)(=O)c2ccc(F)cc2)O3)cc1,inactive
11,COc1cc(CN2CCC(C(=O)N[C@@H](c3ccc(-c4ccccc4)cc3)c3cnccn3)CC2)cc(OC)c1,active
12,C[C@@H]1CCCCO[C@@H](CN(C)S(=O)(=O)c2cccs2)[C@@H](C)CN([C@@H](C)CO)C(=O)c2cc(NC(=O)Cc3ccccc3)ccc2O1,inactive
13,COc1cccc(NC(=O)N(C)C[C@@H]2Oc3cc(C#CC4(O)CCCC4)ccc3S(=O)(=O)N([C@@H](C)CO)C[C@@H]2C)c1,inactive
14,Clc1ccc(/C=C/C2=Nc3cccc4cccc(c34)N2)cc1,inactive
15,C[C@H]1CN([C@@H](C)CO)C(=O)Cc2cc(NC(=O)Cc3ccccc3)ccc2O[C@H]1CN(C)S(C)(=O)=O,inactive
16,COc1ccc(S(=O)(=O)N2C[C@@H](O)COC[C@H]3O[C@H](CC(=O)N[C@@H]4CCN(Cc5ccccc5)C4)CC[C@@H]32)cc1,inactive
17,C[C@H](CO)N1C[C@H](C)[C@H](CN(C)S(=O)(=O)c2ccccc2)Oc2c(NC(=O)Nc3cccc4ccccc34)cccc2C1=O,inactive
18,c1ccc(CCNc2ccnc3cc4ccccc4cc23)cc1,active
19,COc1cccc(C#Cc2ccc3c(c2)O[C@H](CN(C)C(=O)c2ccccn2)[C@H](C)CN([C@H](C)CO)S3(=O)=O)c1,active
20,Cc1ccc(S(=O)(=O)N(C)C[C@@H]2Oc3ccc(NS(=O)(=O)c4c(C)noc4C)cc3C(=O)N([C@H](C)CO)C[C@H]2C)cc1,inactive
21,O=C(NCc1ccccn1)C1CCNCC1,inactive

row,SMILES,cytotoxicity call
1,CO[C@@H](CN(C)C(=O)C1CCOCC1)[C@@H](C)CN(C(=O)Nc1ccc(C(F)(F)F)cc1)[C@@H](C)CO,inactive
2,O=C(C[C@H]1CC[C@@H]2[C@H](COC[C@@H](O)CN2C(=O)Nc2ccc(Cl)cc2)O1)NC1Cc2ccccc2C1,inactive
3,CN(C)c1cc(NC(=O)CNC(C)(C)C)c(O)c2c1C[C@H]1C[C@H]3[C@H](N(C)C)C(=O)C(C(N)=O)=C(O)[C@@]3(O)C(=O)[C@H]1C2=O,inactive
4,COc1cccc(C#Cc2ccc3c(c2)O[C@H](CN(C)C(=O)c2ccccn2)[C@@H](C)CN([C@H](C)CO)S3(=O)=O)c1,inactive
5,C[C@@H]1CCCCO[C@@H](CN(C)Cc2ccc(C(=O)Nc3ccccc3N)cc2)[C@@H](C)CN([C@H](C)CO)C(=O)c2cc(NS(=O)(=O)c3cccs3)ccc2O1,active
6,N[C@H](C(=O)O)[C@@H]1CC(Cl)=NO1,active
7,CCCN(C)C[C@@H]1OCCCC[C@H](C)Oc2ccc(NC(=O)Nc3ccc(F)cc3)cc2C(=O)N([C@@H](C)CO)C[C@@H]1C,inactive
8,C[C@H](CO)N1C[C@H](C)[C@@H](CN(C)C(=O)Nc2cc(F)ccc2F)Oc2cc(/C=C/c3ccccc3)ccc2S1(=O)=O,inactive
9,CO[C@H]1CN(C)C(=O)c2ccc(NC(=O)c3ccccc3)cc2OC[C@H](C)N(C(=O)CN(C)C)C[C@@H]1C,inactive
10,CCS(=O)(=O)Nc1ccc2c(c1)C(=O)N(C)[C@@H]1CC[C@H](CC(=O)N3CCN(C)CC3)O[C@@H]1CO2,inactive
11,CCCN(C)C[C@@H]1OCCCC[C@H](C)Oc2ccc(NC(=O)Nc3ccc(C(F)(F)F)cc3)cc2C(=O)N([C@@H](C)CO)C[C@@H]1C,inactive
12,C[C@@H]1CN([C@@H](C)CO)S(=O)(=O)c2ccc(C3=CCCC3)cc2O[C@@H]1CN(C)C(=O)C1CCOCC1,inactive
13,C[C@@H]1O[C@@H](O[C@H]2[C@H](O[C@H]3[C@H](O)[C@@H](C(=O)O)O[C@@H](O[C@H]4CC[C@]5(C)[C@H]6CC[C@]78OC[C@@]9(CCC(C)(C)C[C@@H]97)[C@H](O)C[C@@]8(C)[C@]6(C)CC[C@H]5C4(C)C)[C@@H]3OC3O[C@H](CO)[C@@H](O)[C@H](O)[C@H]3O)O[C@H](CO)[C@H](O)[C@@H]2O)[C@H](O)[C@H](O)[C@H]1O (some centres undefined),active
14,COc1ccc(S(=O)(=O)Nc2ccc3c(c2)C(=O)N([C@@H](C)CO)C[C@H](C)[C@H](CN(C)C(=O)NC(C)C)O3)cc1,inactive
15,C[C@@H]1CCCCO[C@H](CN(C)Cc2ccccc2)[C@@H](C)CN([C@@H](C)CO)C(=O)c2cc(NC(=O)Nc3ccc4c(c3)OCO4)ccc2O1,inactive
16,CCOC(=O)[C@H]1C/C=C/C[C@H](C(=O)OCC)C(=O)O[C@H]2[C@@H](OC)O[C@H](CO)[C@@H](OC(=O)c3c(OC)cccc3OC)[C@@H]2OC1=O,inactive
17,C[C@@H]1CN([C@H](C)CO)C(=O)c2cc(NC(=O)NC3CCCCC3)ccc2O[C@@H](C)CCCCO[C@H]1CN(C)C(=O)Nc1ccc(F)cc1,inactive
18,Cc1ccc2nc(/N=C/c3ccc(Cl)cc3Cl)sc2c1,inactive
19,C[C@@H]1CCCCO[C@@H](CN(C)C(=O)c2ccccc2)[C@H](C)CN([C@@H](C)CO)C(=O)c2cc(NS(=O)(=O)c3ccc(Cl)cc3)ccc2O1,inactive
